Measurements: PubChem BioAssay AID1159580 (chemical genetic matrix, 2015)
Screen size: about 5,500 compounds; about 2,000 (36%) were called active. Inconclusive results (about 18%) are left out. Cut-off read from the data, not from the text of the source: active = normalized growth mostly below about 0.91 (no sharp cut-off); inconclusive = no clear call, values can overlap the other calls; inactive = mostly above about 0.92. The list shows a part of the results.

Test: chemical genetic growth profiling, strain panel (AID 1159580);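 note: tested at 20 µM; growth read once vehicle control cultures reached saturation at 30 °C; 1 = growth at the plate median or of vehicle wells; lower values mean less growth of the strain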
Conditions: growth OD

Measured: normalized growth

C[C@@H]1CC2C3CCC4=CC(=O)C=C[C@]4(C)[C@@]3(F)[C@@H](O)C[C@]2(C)[C@@]1(O)C(=O)COP(=O)(O)O (stereo partly drawn)
inactive: S. cerevisiae deletion strains, locus YJR066W, strain TOR1, hits give low values 0.95 | S. cerevisiae deletion strains, locus YJR075W, strain HOC1, hits give low values 1.02 | S. cerevisiae deletion strains, locus YKL009W, strain mrt4, hits give low values 1 | S. cerevisiae deletion strains, locus YKL068W, hits give low values 1.01 | S. cerevisiae deletion strains, locus YKL085W, strain MDH1 (second series), hits give low values 1.05 | S. cerevisiae deletion strains, locus YKL085W, strain MDH1, hits give low values 1.05 | S. cerevisiae deletion strains, locus YKL160W, strain elf1, hits give low values 0.965 | S. cerevisiae deletion strains, locus YKR001C, strain vps1, hits give low values 0.997 | S. cerevisiae deletion strains, locus YKR026C, strain gcn3, hits give low values 0.966 | S. cerevisiae deletion strains, locus YKR091W, strain srl3, hits give low values 0.982 | S. cerevisiae deletion strains, locus YLL001W, strain dnm1, hits give low values 0.931 | S. cerevisiae deletion strains, locus YLL026W, hits give low values 0.986 | S. cerevisiae deletion strains, locus YLL041C, strain sdh2, hits give low values 0.97 | S. cerevisiae deletion strains, locus YLR027C, strain aat2, hits give low values 0.975 | S. cerevisiae deletion strains, locus YLR039C, strain RIC1, hits give low values 1.02 | S. cerevisiae deletion strains, locus YLR058C, strain SHM2, hits give low values 1.01 | S. cerevisiae deletion strains, locus YLR102C, strain apc9, hits give low values 0.993 | S. cerevisiae deletion strains, locus YLR113W, strain HOG1, hits give low values 0.977 | S. cerevisiae deletion strains, locus YLR221C, strain rsa3, hits give low values 1.01 | S. cerevisiae deletion strains, locus YLR258W, strain gsy2, hits give low values 1 | S. cerevisiae deletion strains, locus YLR262C, strain YPT6 (second series), hits give low values 0.959 | S. cerevisiae deletion strains, locus YLR262C, strain YPT6, hits give low values 1.01 | S. cerevisiae deletion strains, locus YLR268W, strain sec22, hits give low values 0.996 | S. cerevisiae deletion strains, locus YLR320W, strain mms22, hits give low values 1.01 | S. cerevisiae deletion strains, locus YLR330W, strain CHS5, hits give low values 1.01 | S. cerevisiae deletion strains, locus YLR342W, strain FKS1 (second series), hits give low values 1.01 | S. cerevisiae deletion strains, locus YLR342W, strain FKS1, hits give low values 0.959 | S. cerevisiae deletion strains, locus YLR357W, strain rsc2, hits give low values 0.957 | S. cerevisiae deletion strains, locus YLR370C, strain arc18, hits give low values 0.972 | S. cerevisiae deletion strains, locus YLR371W, strain rom2, hits give low values 0.994 | S. cerevisiae deletion strains, locus YLR384C, strain iki3, hits give low values 0.959 | S. cerevisiae deletion strains, locus YLR418C, strain cdc73, hits give low values 1.01 | S. cerevisiae deletion strains, locus YML016C, strain PPZ1, hits give low values 1 | S. cerevisiae deletion strains, locus YML032C, strain rad52, hits give low values 0.991 | S. cerevisiae deletion strains, locus YML120C, strain ndi1, hits give low values 0.97 | S. cerevisiae deletion strains, locus YML124C, strain tub3, hits give low values 0.993 | S. cerevisiae deletion strains, locus YMR058W, strain fet3, hits give low values 0.978 | S. cerevisiae deletion strains, locus YMR078C, strain ctf18, hits give low values 0.987 | S. cerevisiae deletion strains, locus YMR125W, strain sto1, hits give low values 0.933 | S. cerevisiae deletion strains, locus YMR129W, hits give low values 0.987 | S. cerevisiae deletion strains, locus YMR205C, strain PFK2, hits give low values 0.981 | S. cerevisiae deletion strains, locus YMR223W, strain ubp8, hits give low values 1.01 | S. cerevisiae deletion strains, locus YMR231W, strain pep5, hits give low values 0.957 | S. cerevisiae deletion strains, locus YMR263W, strain SAP30, hits give low values 1.01 | S. cerevisiae deletion strains, locus YMR307W, strain GAS1, hits give low values 1.09 | S. cerevisiae deletion strains, locus YNL067W, strain RPL9B, hits give low values 1.01 | S. cerevisiae deletion strains, locus YNL071W, strain lat1, hits give low values 0.985 | S. cerevisiae deletion strains, locus YNL153C, strain GIM3, hits give low values 0.998 | S. cerevisiae deletion strains, locus YNL183C, strain NPR1, hits give low values 0.955 | S. cerevisiae deletion strains, locus YNL209W, strain ssb2, hits give low values 0.986 | S. cerevisiae deletion strains, locus YNL233W, strain BNI4, hits give low values 1.02 | S. cerevisiae deletion strains, locus YNL248C, strain rpa49, hits give low values 0.987 | S. cerevisiae deletion strains, locus YNL250W, strain rad50, hits give low values 0.993 | S. cerevisiae deletion strains, locus YNL271C, strain bni1, hits give low values 1.01 | S. cerevisiae deletion strains, locus YNL298W, strain CLA4, hits give low values 1.02 | S. cerevisiae deletion strains, locus YNL307C, strain MCK1, hits give low values 0.995 | S. cerevisiae deletion strains, locus YNL322C, strain KRE1 (second series), hits give low values 0.963 | S. cerevisiae deletion strains, locus YNR049C, strain mso1, hits give low values 0.98 | S. cerevisiae deletion strains, locus YNR052C, strain pop2, hits give low values 1.02 | S. cerevisiae deletion strains, locus YOL006C, strain TOP1, hits give low values 1.01 | S. cerevisiae deletion strains, locus YOL012C, strain htz1 1.85 | S. cerevisiae deletion strains, locus YOL147C, strain pex11, hits give low values 1.01 | S. cerevisiae deletion strains, locus YOR001W, strain rrp6, hits give low values 0.946 | S. cerevisiae deletion strains, locus YOR061W, strain CKA2, hits give low values 1.01 | S. cerevisiae deletion strains, locus YOR069W, strain VPS5, hits give low values 1.01 | S. cerevisiae deletion strains, locus YOR070C, strain gyp1, hits give low values 0.99 | S. cerevisiae deletion strains, locus YOR080W, strain dia2, hits give low values 0.94 | S. cerevisiae deletion strains, locus YOR083W, strain WHI5, hits give low values 0.959 | S. cerevisiae deletion strains, locus YOR106W, strain vam3, hits give low values 0.928 | S. cerevisiae deletion strains, locus YOR136W, strain idh2, hits give low values 1 | S. cerevisiae deletion strains, locus YOR144C, strain elg1, hits give low values 0.997 | S. cerevisiae deletion strains, locus YOR184W, strain ser1, hits give low values 0.99 | S. cerevisiae deletion strains, locus YOR231W, strain MKK1, hits give low values 1.01 | S. cerevisiae deletion strains, locus YOR265W, strain rbl2, hits give low values 0.974 | S. cerevisiae deletion strains, locus YOR270C, strain vph1, hits give low values 1 | S. cerevisiae deletion strains, locus YOR290C, strain snf2, hits give low values 1.01 | S. cerevisiae deletion strains, locus YOR316C, strain cot1, hits give low values 1 | S. cerevisiae deletion strains, locus YPL051W, strain arl3, hits give low values 1.01 | S. cerevisiae deletion strains, locus YPL078C, strain atp4, hits give low values 0.935 | S. cerevisiae deletion strains, locus YPL106C, strain sse1, hits give low values 0.966 | S. cerevisiae deletion strains, locus YPL240C, strain hsp82, hits give low values 0.976 | S. cerevisiae deletion strains, locus YPL256C, strain CLN2, hits give low values 0.985 | S. cerevisiae deletion strains, locus YPR119W, strain clb2, hits give low values 0.993 | S. cerevisiae deletion strains, locus YPR141C, strain kar3, hits give low values 0.994 | S. cerevisiae deletion strains, locus YPR163C, strain tif3, hits give low values 0.995 | S. cerevisiae deletion strains, locus YPR167C, strain met16, hits give low values 0.997 | S. cerevisiae deletion strains, strain wtn01, hits give low values 1 | S. cerevisiae strains, strain wild type, hits give low values 1.01
